Results published in PubChem BioAssay (NCI).
Where “and” joins values, the source holds several entries; their conditions need not be identical. Equal entries are not always repeated. The panel holds about 79,000 compounds, 15% with a hit somewhere; the sample as a whole holds those more often. Calls of active or inactive are those of the source. Rule as the data show it: active = growth inhibition above about 70%; inactive = the rest.

Test: NCI Yeast Anticancer Drug Screen. Data for the sgs1 mgt1 strain (AID 161);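 also: 0% = growth of cultures given vehicle only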
Details: S. cerevisiae sgs1 mgt1 strain, stronger effect = higher value; at 50.0 µM unless noted
How it was run: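 Growth of a repair-deficient yeast mutant was monitored after compound treatment and expressed as inhibition relative to vehicle-treated cultures.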

SMILES | growth inhibition
c1ccc(OC2=NC3=S(S2)SC(Oc2ccccc2)=N3)cc1 | 56.7% (inactive)
CC(=O)CC(=O)Nc1nc2ccccc2s1 | 9.05% (inactive)
CCOc1nc(=O)n(C2OC(CO)C(O)C2O)s1 (stereo not given) | -3.7% (inactive)
CC1CCC(c2ccccc2)(c2ccccc2)C1=O (stereo not given) | -2.5% (inactive)
CCCOC(=O)c1ccc([N+](=O)[O-])cc1 | 14.2% (inactive)

Test: NCI Yeast Anticancer Drug Screen. Data for the cln2 rad14 strain (AID 165);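 also: 0% = growth equal to vehicle treated cultures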
Details: S. cerevisiae cln2 rad14 strain, stronger effect = higher value; at 50.0 µM unless noted
How it was run: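 Relative to vehicle controls, growth inhibition of compound-treated cln2 rad14 yeast was recorded.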

SMILES | growth inhibition
COc1ccc(/C=C2\N=C3N(Cc4ccccc4)C=C(N)N3C2=O)cc1 | -6.55% (inactive)
O=C1CC(c2ccccc2)n2c(nc3ccccc32)N1 (stereo not given) | -14.1% (inactive)
C#CC(C)(O)CCC(C)C (stereo not given) | 14.5% (inactive)
Clc1ccc(OCC(COc2ccccc2)Oc2nc(-c3ccccc3)nc(-c3ccccc3)n2)cc1 (stereo not given) | -5.8% (inactive)
c1ccc(C(=NN=C(c2ccccc2)c2ccccc2)c2ccccc2)cc1 | 30.5% (inactive)
CCCCCCN1COCC(COc2ccc(Cl)cc2)OC1 (stereo not given) | 22.1% (inactive)
O=[N+]([O-])c1ccc(CS(=O)Cc2ccccc2)cc1 (stereo not given) | 0.05% (inactive)
COc1ccc(NS(=O)c2ccccc2)cc1 (stereo not given) | 6.65% (inactive)
Cc1ccccc1C(=O)NC(O)(C(F)(F)F)C(F)(F)F | 32.9% (inactive)
CC(O)CCC(=O)c1nc2ccccc2s1 (stereo not given) | -6.3% (inactive)
CCOC(=O)c1c[nH]n(-c2ccccc2)c1=O | -3.15% (inactive)
Nc1c(Cl)ncnc1Nc1ccc(CCO)cc1 | -60.3% (inactive)
CC(N)C(=O)NO (stereo not given) | -40.6% (inactive)
CC(=O)NS(=O)(=O)c1ccc(NC(=O)/C=C/C(=O)O)cc1 | -3.05% (inactive)
Nc1nc(=O)[nH]c(=O)[nH]1 | -28.9% (inactive)
O=C1CCCCC(=O)Nc2ccccc2N1 | 0.9% (inactive)
NCc1ccc(F)cc1 | 12.7% (inactive)
CC1(C)N=C(C(N)=O)c2ncn(Cc3ccccc3)c2N1 | 18.4% (inactive)
C(=Nc1cccnc1)c1ccc(C=Nc2cccnc2)cc1 | 25.1% (inactive)
CC(=O)[C@@]1(O)CC[C@H]2[C@@H]3CC[C@@H]4C[C@H](O)CC[C@]4(C)[C@H]3[C@H](O)C[C@@]21C | -34.1% (inactive)

SMILES | growth inhibition
COc1ccc(C2CC(=O)N(c3ncccn3)C(=O)C2)cc1 | -13.7% (inactive)
CC1(C)CC2(Nc3ccccc3N2)C2=C(O1)C(=O)OC2 | -1.3% (inactive)
C[n+]1cccc(C#N)c1 | -14.8% (inactive) and -21.6% (inactive)
CCCc1cc(Cl)ccc1OCC(=O)O | 11.6% (inactive)
C1CSCCSS[C@@H]2CCCCC2SC1 (stereo not given in full) | -11.9% (inactive)
Cn1cc(C(=O)c2ccccc2)cc(C(=O)c2ccccc2)c1=O | 1.5% (inactive)
NC(=O)C1CC2(c3ccccn3)c3ccccc3C1c1ccccc12 (stereo not given) | 4.2% (inactive)
O=S(=O)(Cc1nc2ccccc2[nH]1)Cc1nc2ccccc2[nH]1 | -7.25% (inactive)
N#Cc1cccc2c1Nc1ccccc1S2 | 8.8% (inactive)
CSc1nc(NC2OC(COC(C)=O)C(OC(C)=O)C(OC(C)=O)C2OC(C)=O)c(N=CC=Nc2c(NC3OC(COC(C)=O)C(OC(C)=O)C(OC(C)=O)C3OC(C)=O)nc(SC)[nH]c2=O)c(=O)[nH]1 (stereo not given) | -17.7% (inactive)
NCCCc1nonc1C(=O)O | -4.05% (inactive)
C[N+]1(Cc2csc(-c3ccc(Cl)cc3)n2)CCOCC1 | 9.35% (inactive)
COC(=O)c1ccccc1CC1Cc2ccc3c(c2C1=O)CCCC3 (stereo not given) | 5.4% (inactive)
O=C(O)C[N-]CC(=O)O.OO.[O]=[V] | -30.7% (inactive)
N#Cc1nc(C2CC2)oc1N | 0.35% (inactive)
c1ccc(OC2=NC3=S(S2)SC(Oc2ccccc2)=N3)cc1 | 10.6% (inactive)
CC(=O)CC(=O)Nc1nc2ccccc2s1 | -13.2% (inactive)
CCOc1nc(=O)n(C2OC(CO)C(O)C2O)s1 (stereo not given) | -34.1% (inactive)
CC1CCC(c2ccccc2)(c2ccccc2)C1=O (stereo not given) | -15% (inactive)
CCCOC(=O)c1ccc([N+](=O)[O-])cc1 | 8.75% (inactive)

Test: NCI Yeast Anticancer Drug Screen. Data for the bub3 strain (AID 167)
Details: S. cerevisiae bub3 mutant strain, stronger effect = higher value; at 50.0 µM unless noted
How it was run: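 In this screen, a yeast mutant lacking normal mitotic checkpoint function is challenged with compound. Relative growth versus vehicle gives the inhibition value.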

SMILES | growth inhibition
COc1ccc(/C=C2\N=C3N(Cc4ccccc4)C=C(N)N3C2=O)cc1 | 17.8% (inactive)
O=C1CC(c2ccccc2)n2c(nc3ccccc32)N1 (stereo not given) | -15.4% (inactive)
C#CC(C)(O)CCC(C)C (stereo not given) | 10.8% (inactive)
Clc1ccc(OCC(COc2ccccc2)Oc2nc(-c3ccccc3)nc(-c3ccccc3)n2)cc1 (stereo not given) | -8.6% (inactive)
c1ccc(C(=NN=C(c2ccccc2)c2ccccc2)c2ccccc2)cc1 | 1.25% (inactive)
CCCCCCN1COCC(COc2ccc(Cl)cc2)OC1 (stereo not given) | 10.7% (inactive)
O=[N+]([O-])c1ccc(CS(=O)Cc2ccccc2)cc1 (stereo not given) | 6.75% (inactive)
COc1ccc(NS(=O)c2ccccc2)cc1 (stereo not given) | -2.5% (inactive)
Cc1ccccc1C(=O)NC(O)(C(F)(F)F)C(F)(F)F | 16.9% (inactive)
CC(O)CCC(=O)c1nc2ccccc2s1 (stereo not given) | 4.95% (inactive)
CCOC(=O)c1c[nH]n(-c2ccccc2)c1=O | -2.7% (inactive)
Nc1c(Cl)ncnc1Nc1ccc(CCO)cc1 | -4.4% (inactive)
CC(N)C(=O)NO (stereo not given) | 4.85% (inactive)
CC(=O)NS(=O)(=O)c1ccc(NC(=O)/C=C/C(=O)O)cc1 | -11.7% (inactive)
Nc1nc(=O)[nH]c(=O)[nH]1 | -14.6% (inactive)
O=C1CCCCC(=O)Nc2ccccc2N1 | -4.9% (inactive)
NCc1ccc(F)cc1 | 2.4% (inactive)
CC1(C)N=C(C(N)=O)c2ncn(Cc3ccccc3)c2N1 | -8.1% (inactive)
C(=Nc1cccnc1)c1ccc(C=Nc2cccnc2)cc1 | 33.8% (inactive)
CC(=O)[C@@]1(O)CC[C@H]2[C@@H]3CC[C@@H]4C[C@H](O)CC[C@]4(C)[C@H]3[C@H](O)C[C@@]21C | 11.3% (inactive)

SMILES | growth inhibition
COc1ccc(C2CC(=O)N(c3ncccn3)C(=O)C2)cc1 | -12.3% (inactive)
CC1(C)CC2(Nc3ccccc3N2)C2=C(O1)C(=O)OC2 | -6.15% (inactive)
C[n+]1cccc(C#N)c1 | 2.3% (inactive) and -6.65% (inactive)
CCCc1cc(Cl)ccc1OCC(=O)O | 20.5% (inactive)
C1CSCCSS[C@@H]2CCCCC2SC1 (stereo not given in full) | -12.1% (inactive)
Cn1cc(C(=O)c2ccccc2)cc(C(=O)c2ccccc2)c1=O | -15.2% (inactive)
NC(=O)C1CC2(c3ccccn3)c3ccccc3C1c1ccccc12 (stereo not given) | -22.1% (inactive)
O=S(=O)(Cc1nc2ccccc2[nH]1)Cc1nc2ccccc2[nH]1 | 4.95% (inactive)
N#Cc1cccc2c1Nc1ccccc1S2 | 5.9% (inactive)
CSc1nc(NC2OC(COC(C)=O)C(OC(C)=O)C(OC(C)=O)C2OC(C)=O)c(N=CC=Nc2c(NC3OC(COC(C)=O)C(OC(C)=O)C(OC(C)=O)C3OC(C)=O)nc(SC)[nH]c2=O)c(=O)[nH]1 (stereo not given) | 6.6% (inactive)
NCCCc1nonc1C(=O)O | -7.3% (inactive)
C[N+]1(Cc2csc(-c3ccc(Cl)cc3)n2)CCOCC1 | 0.7% (inactive)
COC(=O)c1ccccc1CC1Cc2ccc3c(c2C1=O)CCCC3 (stereo not given) | 17.8% (inactive)
O=C(O)C[N-]CC(=O)O.OO.[O]=[V] | 3.75% (inactive)
N#Cc1nc(C2CC2)oc1N | -25.2% (inactive)
c1ccc(OC2=NC3=S(S2)SC(Oc2ccccc2)=N3)cc1 | 12.5% (inactive)
CC(=O)CC(=O)Nc1nc2ccccc2s1 | -7.5% (inactive)
CCOc1nc(=O)n(C2OC(CO)C(O)C2O)s1 (stereo not given) | -5.65% (inactive)
CC1CCC(c2ccccc2)(c2ccccc2)C1=O (stereo not given) | -1.15% (inactive)
CCCOC(=O)c1ccc([N+](=O)[O-])cc1 | -16.7% (inactive)
